Source: PMC5540273 (PLoS ONE, 2017)

Assays:
Details in all cases: concentration: 1 μM, replicates: in singlicate; n = 1
CHEK2 = tested on: CHEK2
CIT = tested on: CIT
CLK1 = tested on: CLK1
CLK2 = tested on: CLK2
CLK3 = tested on: CLK3
CLK4 = tested on: CLK4
CSF1R-autoinhibited = tested on: CSF1R-autoinhibited
CSF1R = tested on: CSF1R
CSK = tested on: CSK
CSNK1A1L = tested on: CSNK1A1L
CSNK1A1 = tested on: CSNK1A1
CSNK1D = tested on: CSNK1D
CSNK1E = tested on: CSNK1E
CSNK1G1 = tested on: CSNK1G1
CSNK1G2 = tested on: CSNK1G2
CSNK1G3 = tested on: CSNK1G3
CSNK2A1 = tested on: CSNK2A1
CSNK2A2 = tested on: CSNK2A2
CTK = tested on: T1, CTK
T1 construct: gene MATK

DAPK1 = tested on: DAPK1
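Also: KINOMEscan kinase panel screen.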

| Structure (SMILES) | %Inh (CHEK2) [%] | %Inh (CIT) [%] | %Inh (CLK1) [%] | %Inh (CLK2) [%] | %Inh (CLK3) [%] | %Inh (CLK4) [%] | %Inh (CSF1R-autoinhibited) [%] | %Inh (CSF1R) [%] | %Inh (CSK) [%] | %Inh (CSNK1A1L) [%] | %Inh (CSNK1A1) [%] | %Inh (CSNK1D) [%] | %Inh (CSNK1E) [%] | %Inh (CSNK1G1) [%] | %Inh (CSNK1G2) [%] | %Inh (CSNK1G3) [%] | %Inh (CSNK2A1) [%] | %Inh (CSNK2A2) [%] | %Inh (CTK) [%] | %Inh (DAPK1) [%] |
| --- | --- | --- | --- | --- | --- | --- | --- | --- | --- | --- | --- | --- | --- | --- | --- | --- | --- | --- | --- | --- |
| Cc1cccc(-c2nc(Nc3ccncc3)c3ccccc3n2)n1 [GW855857] | 0 | 91.1 | 10 | 8 | 31 | 0 | 0 | 0 | 4 | 10 | 46 | 73 | 77 | 0 | 20 | 12 | 0 | 0 | 0 | 0 |
| COc1cccc(-c2cc(-c3c[nH]nc3-c3ccccn3)ccn2)c1 [GW680338] | 18 | 7 | 22 | 22 | 0 | 28 | 51 | 0 | 0 | 8 | 31 | 25 | 23 | 1 | 3 | 10 | 4 | 11 | 0 | 0 |
| CCCc1ccc(S(=O)(=O)NC2CCN(c3ccnc(Nc4ccc(F)cc4)n3)C2)cc1 (stereo not shown) [GSK1379715] | 0 | 0 | 12 | 0 | 10 | 0 | 0 | 0 | 0 | 0 | 0 | 0 | 25 | 2 | 0 | 2 | 0 | 0 | 0 | 0 |
| CC(C)(C)c1ccc(C(=O)Nc2cn3cc(-c4cccnc4)ccc3n2)cc1 | 6 | 28 | 84 | 41 | 32 | 74 | 10 | 30 | 13 | 15 | 41 | 78 | 92.4 | 10 | 24 | 21 | 22 | 17 | 12 | 40 |
| COc1ccccc1-c1ccc2c(NC(=O)C3CC3)n[nH]c2n1 [SB-711239] | 19 | 22 | 3 | 0 | 0 | 33 | 30 | 0 | 62 | 6 | 10 | 0 | 2 | 0 | 5 | 11 | 0 | 0 | 0 | 0 |
| Cn1ccc2ncnc(Oc3cccc(C(=O)Nc4ccccc4)c3)c21 | 0 | 8 | 9 | 0 | 0 | 18 | 9 | 6 | 14 | 2 | 0 | 0 | 1 | 0 | 0 | 2 | 25 | 11 | 17 | 20 |
| COc1cc2nccc(Nc3ccc(NC(=O)c4ccc(C)cc4)c(O)c3)c2cc1OC.Cl [GW440132] | 11 | 11 | 37 | 0 | 87 | 14 | 15 | 18 | 0 | 9 | 0 | 2 | 45 | 0 | 0 | 30 | 0 | 0 | 0 | 0 |
| Clc1cc(Cl)cc(Nc2ccnc(Nc3cc(Cl)cc(Cl)c3)n2)c1 [GSK175726] | 0 | 22 | 17 | 36 | 22 | 38 | 0 | 3 | 0 | 0 | 0 | 17 | 57 | 22 | 0 | 9 | 4 | 89 | 0 | 11 |
| O=C1NC(=O)C(N2CCc3ccccc32)=C1c1ccccc1Cl [SB-373598] | 0 | 29 | 12 | 45 | 0 | 19 | 0 | 4 | 46 | 15 | 33 | 18 | 18 | 13 | 9 | 14 | 2 | 15 | 0 | 22 |
| Cc1c(Cn2ccn3c(=O)cc(N4CCOCC4)nc23)cccc1C(F)(F)F [GSK2289044] | 0 | 22 | 33 | 54 | 20 | 33 | 0 | 9 | 0 | 0 | 33 | 6 | 25 | 19 | 5 | 18 | 0 | 3 | 0 | 13 |
| Cc1cccc(-c2cc(Nc3ccncc3)c3ccccc3n2)n1 [GSK223675] | 0 | 23 | 22 | 0 | 10 | 5 | 0 | 8 | 0 | 0 | 0 | 14 | 50 | 10 | 0 | 17 | 7 | 2 | 0 | 18 |
| Cc1nnc(-c2ccc3occ(-c4ccc(S(C)=O)cc4)c3c2)[nH]1 (stereo not shown) | 10 | 0 | 0 | 22 | 0 | 29 | 8 | 5 | 0 | 26 | 0 | 0 | 0 | 8 | 4 | 0 | 63 | 72 | 21 | 10 |
| Cc1ccc(NC(=O)Nc2cccc(Cl)c2)cc1-c1ccc(C(=O)Nc2ccncc2)cc1 [GSK1398468] | 0 | 86 | 30 | 0 | 12 | 5 | 12 | 78 | 0 | 15 | 0 | 57 | 19 | 2 | 0 | 25 | 0 | 0 | 0 | 3 |
| COc1cc(Nc2nccc(N3CCC(NC(=O)Nc4cc(C)ccc4C)C3)n2)cc(OC)c1OC (stereo not shown) [GSK1379762] | 0 | 11 | 32 | 6 | 0 | 29 | 0 | 14 | 0 | 17 | 3 | 0 | 13 | 1 | 0 | 22 | 25 | 0 | 8 | 0 |
